{"source": "ChEMBL document CHEMBL1157539", "about": "“Thousands of chemical starting points for antimalarial lead identification” (Nature, 2010)", "data": [{"test_system": "Plasmodium falciparum", "test": "GSK_TCMDC: Inhibition of Plasmodium falciparum 3D7 in whole red blood cells, using parasite LDH activity as an index of growth. Test compounds present at 2uM", "assay_type": "functional", "units": {"Inhibition": "%"}, "values": [{"smiles": "Cc1[nH]n(-c2cccc(C(F)(F)F)c2)c(=O)c1-c1ccc(Cl)cc1", "Inhibition": 98}, {"smiles": "Nc1nccc2ccc(-c3ccc4ncccc4c3)cc12.O=C(O)C(F)(F)F", "Inhibition": 100}, {"smiles": "Cc1cc(N[C@@H](Cc2ccccc2)C(=O)NCc2cccc(F)c2)nc(NCCc2cccs2)n1.O=C(O)C(F)(F)F", "Inhibition": 99}, {"smiles": "Cc1cc(NCC(C)C)c2[nH]nc(-c3ccccc3)c2n1", "Inhibition": 99}, {"smiles": "COc1ccccc1-n1c(SCC(=O)c2ccc3c(c2)CC(=O)N3C)nnc1-c1cccs1", "Inhibition": 95}, {"smiles": "CCCCCCc1cnc2nc(N)nc(N)c2c1C", "Inhibition": 93}, {"smiles": "CCC(C)Oc1ccc2nc(N)nc(N)c2c1Cl", "note": "(centres undefined)", "Inhibition": 96}, {"smiles": "O=C(Nc1ccc(Cl)cc1)c1cc(Cl)cc2nc(C(F)(F)F)[nH]c12", "Inhibition": 100}, {"smiles": "CC(C)(C)OC(=O)C1CCCN(Cc2ccc(-c3cccc(-c4nc5ccccc5[nH]4)c3)cc2)C1.O=C(O)C(F)(F)F", "note": "(centres undefined)", "Inhibition": 93}, {"smiles": "O=C(/C=C/c1ccc(Cl)cc1Cl)N1CCC(CCN2CCC(c3c[nH]c4ccccc34)CC2)CC1", "Inhibition": 98}, {"smiles": "CCCCCCCN1CC[C@@H](CCCc2ccnc3ccc(OCCC4CCNCC4)cc23)[C@@H](CC)C1.Cl", "Inhibition": 100}, {"smiles": "C=CCOC(=O)N1CCC(CNCc2cccc(-c3cccc(-c4nc5cccc(C)c5[nH]4)c3)c2)C1.O=C(O)C(F)(F)F", "note": "(centres undefined)", "Inhibition": 100}, {"smiles": "COc1ccc2nccc([C@@H](O)CN3CCC(NCc4cc5ccccn5n4)CC3)c2c1.O=C(O)C(=O)O", "Inhibition": 99}, {"smiles": "O=S(=O)(Nc1cccc(CCN2CCC(N3CCCCC3)CC2)c1)c1ccc(Cl)cc1", "Inhibition": 94}]}]}
